Screening data (PubChem BioAssay)
This is one part of a sample in which hits are shown more often than they occur.
Marburg entry inh – inhibitors of Marburg virus binding or cell entry; Potency, µM (doses to about 37.8 µM), inactives show top-dose activity change, negative = inhibition, hits mostly inhibitors; Marburg virus pseudotyped entry inhibition, cell reporter; 300,000 compounds, 1.8% hits; AID 540276; calls by dose curve; tested in HEK293 cells; note: potency is the fitted concentration of half-maximal effect; % is set by controls: 0 for no effect and ±100 for the full control effect
Shiga toxin inh – blocks Shiga toxin action in Vero cells; inhibition, % at 38.7 µM; 290,000 compounds, 9.2% hits; AID 2315; Vero cells, Shiga toxin protein synthesis inhibition reporter; in the data active = inhibition mostly above about 28%, no sharp cut-off; inactive = mostly below about 43%; note: 0% is about no effect
LASV entry inh – blocks Lassa virus binding to or entry into cells; Lassa virus pseudotype entry inhibition, cell reporter; Potency, µM (titrated, usually from 37.9 µM), for inactives: top-dose activity change, negative = inhibition, actives largely listed as inhibitors; 300,000 compounds, 1.2% hits; calls by dose curve; tested in HEK293 cells; note: potency is the fitted concentration of half-maximal effect; % is set by controls: 0 for no effect and ±100 for the full control effect; nearly all actives have a fitted effect of over 50% in size
VACV mCherry inh – inhibitors of vaccinia virus infection (mCherry reporter signal) | 310,000 compounds, 0.63% hits | Vaccinia virus mCherry reporter infection, fluorescence | Potency, µM (titrated, usually from 36.5 µM), for inactives: top-dose activity change, negative = inhibition, hits mostly inhibitors; calls by dose curve; tested in A549 cells; note: potency is the fitted concentration of half-maximal effect; % is set by controls: 0 for no effect and ±100 for the full control effect; nearly all actives have a fitted effect of over 35% in size
Cycloheximide cs – affects cycloheximide protein synthesis inhibition readout, counter-screen; 300,000 compounds, 12% hits; max response, %; cell reporter, cycloheximide protein synthesis inhibition counterscreen; AID 2314; in the data active = max response mostly above about 13%, no sharp cut-off; inactive = mostly below about 14%; note: read at 38.3 µM for the half of the compounds with a filed dose; 0% is about no effect
VACV Venus inh – vaccinia inhibition (Venus reporter). 330,000 compounds, 0.46% hits. Potency, µM (highest dose often 36.5 µM), for the others: at the highest dose activity change, negative = inhibition, actives largely listed as inhibitors. Vaccinia virus Venus reporter expression, fluorescence; calls by dose curve; tested in A549 cells; note: potency is the fitted concentration of half-maximal effect; % is set by controls: 0 for no effect and ±100 for the full control effect; nearly all actives have a fitted effect of over 30% in size
Active calls of the source: *; i = inactive; ? = inconclusive; / = no result shown; ! = not confirmed by another sample; [ ] = dose if it differs, or a comment.

SMILES	Marburg entry inh	Shiga toxin inh	LASV entry inh	VACV mCherry inh	Cycloheximide cs	VACV Venus inh
O=C(Nc1nc2c(F)cc(F)cc2s1)c1ccco1	/	38*	/	i	37*	-13%
COC(=O)c1ccc(N/C=C/C(=O)c2ccccc2)cc1	?	48*	?	i	43*	-3%
c1ccc(C2=Nn3c(Cn4nnc5ccccc54)nnc3SC2)cc1	1%[46.1 µM]	-2	13%	i[7.34 µM]	-3	-9%[7.34 µM]
CCOC(=O)C1(Cc2cccc(Cl)c2)CCCN(C(=O)C2CC2)C1 (configuration not stated)	-33%[46.1 µM]	5	-2%	-4%	14*	-15%
O=C1C(=Cc2cccc(Cl)c2)CCc2ccccc21	/	/	/	i	/	-7%
COc1cccc(C(=O)NCCCc2ccccc2)c1OC	22%[46.1 µM]	/	4%	-3%	/	-4%
CCCCCCCCCCCCCCCC[n+]1ccc(C(N)=O)cc1	-16%	-18	?	i	-2	-15%
Cc1ccccc1-c1nnc(-c2ccccc2)o1	?	95*	?	i	35*	-11%
O=C(NNC1CC(=O)N(c2cccc(Cl)c2)C1=O)c1cccs1 (configuration not stated)	-3%	39*	?	-15%	11	-1%
CCC1CN(C(=O)Nc2ccccc2C(F)(F)F)c2ccccc2S1 (configuration not stated)	/	/	0%[46.1 µM]	-8%	/	2%
O=S(=O)(NCCc1csc(-c2cccnc2)n1)c1ccc(Cl)s1	/	-13	/	12%	-6	-16%
CCN(CC)CCC(c1ccc(OC)cc1)c1c(OC)cc(OC)c2c(C)cc(=O)oc12 (configuration not stated)	/	124*	/	/	53*	/
COc1cccc(-n2c(=O)c3c(C)c(C)sc3n(Cc3ccccc3C#N)c2=O)c1	-8%[46.1 µM]	/	1%[46.1 µM]	-6%	/	-3%
CCCc1ccc(C(=O)CCC(=O)O)cc1	4%	65*	?	-3%	52*	-1%
Cc1ccc2nc(SCC(=O)NC(=O)NCc3ccco3)[nH]c2c1	14%	13	-9%	-20%	13*	-12%
Cc1cccc(OC(=O)CCN2C(=O)C3C4C=CC(C5CC45)C3C2=O)c1C (configuration not stated)	/	-3	/	/	-1	/
COc1ccc(-c2cc(=O)c3ccccc3[nH]2)cc1	-8%	7	6%	18%	18	-17%
Cc1ccc(Nc2sc(C(=O)c3ccccc3)c(N)c2S(=O)(=O)c2ccccc2)cc1Cl	-25%[46.1 µM]	/	?	-14%	/	-9%
O=C(NCCN1CCCCC1)c1ccc(F)cc1Cl	/	27	/	/	12*	/
Cc1ccccc1NC(=O)c1cnc2ccccn2c1=O	?	86*	?	i	79*	-15%
O=C(N/N=C/c1cn(-c2cccs2)nc1-c1ccccc1)c1ccccc1Br	-28%	55	-13%	i	25*	?
O=C(COC(=O)/C=C/c1cccs1)Nc1ccc(Cl)cc1F	1%	/	?	-2%	/	-7%
COc1ccc(NC(=O)c2cc(F)cc(F)c2)cc1S(=O)(=O)N1CCCCC1	?	/	-29%[46.1 µM]	-17%	/	-12%
Cc1ccc(NC(=S)NNC(C)(C)C)cc1	?	41*	1%	-7%	34*	-7%
CCC(=O)N1CCn2c1nc1ccccc12	?	-17	3%	/	-1	/
SMILES	Marburg entry inh	Shiga toxin inh	LASV entry inh	VACV mCherry inh	Cycloheximide cs	VACV Venus inh
CCOC(=O)c1ccc(NC(=O)c2cc3c(=O)n(C)c4ccccc4c3n2C)cc1	9%[46.1 µM]	/	-1%[46.1 µM]	2%	/	5%
O=C(N/N=C/c1ccnc2ccccc12)c1ccccc1O	3%	32	?	-12%	27*	-18%
NC(=O)c1ccc(N=Cc2c(O)ccc3ccccc23)cc1	?	/	3%[46.1 µM]	-28%	/	-26%
CCN(C(=O)c1ccco1)c1nc(-c2ccc(OC)cc2)cs1	/	59	/	/	41*	/
CN=Cc1sc2ccccc2c1O	8%	33	2%	-10%	19*	0%
CC(=O)Nc1ccc2nc(-c3cccs3)[nH]c2c1	-23%	68*	-7%	-17%	27*	-9%
Cc1ccc(N2C(=O)[C@@H]3[C@H](C2=O)C2c4ccccc4C=CN2[C@@H]3C(=O)c2ccco2)cc1 (some centres not stated)	-19%	29*	-5%	/	20	14%
Cc1cnc(C(=O)N2CCc3c([nH]c4ccccc34)C2c2ccc(F)cc2)cn1 (configuration not stated)	/	25	/	-13%	4	-12%
CCOC(=O)C1=C(N)OC2=C(C(=O)CCC2)C1c1sccc1C (configuration not stated)	18%	17	7%	/	1	/
Cc1ccc(C(=O)NCCc2nnc3n2CCN(C(=O)c2ccnc(Cl)c2)CC3)cc1	/	/	/	0%	/	2%
COc1ccc(CNC(=O)CCc2c(C)c3cc4c(C)c(C)oc4cc3oc2=O)cc1	2%[46.1 µM]	/	17%[46.1 µM]	?	/	-27%
Cc1[nH]c2ccccc2c1C(=O)COC(=O)C1CC(=O)N(Cc2ccco2)C1 (configuration not stated)	1%	-2	1%	/	-4	/
CC(=O)n1nc(-c2ccc(C)cc2)nc1NCc1ccco1	17%[46.1 µM]	101*	-23%	-4%	63*	-18%
O=C(NCc1ccc(F)cc1)c1noc2c1CCCCC2	?	32	3%	/	21*	/
Cc1ccc(C)c(NC(=O)c2cnc(N3CCCC3)nc2C)c1	/	/	?	-15%	/	-25%
O=C(c1[nH]c(C(F)(F)F)nc1-c1ccccc1)N1CCN(c2c(Cl)cncc2Cl)CC1	/	/	/	7%	/	5%
Cc1nc(Cl)nc(N(C)c2ccccc2)c1[N+](=O)[O-]	20%[46.1 µM]	-6	17%[46.1 µM]	i	-1	0%
CCCOc1ccc(-c2nc(-c3ccc([N+](=O)[O-])cc3)cs2)cc1	/	2	/	-8%	-1	-10%
O=C(NC1CCCCC1)C(c1ccccc1)N(Cc1ccc2c(c1)OCO2)C(=O)c1cnsn1 (configuration not stated)	11µM*	-4	?	i	-3	-16%
Cc1ccccc1NC(=O)COc1ccccc1C	/	27	/	/	16*	/
Cc1ccc(C=Nc2cccnc2N)cc1	36%	13*	25%	-13%	19*	-16%
CCOC(=O)c1c(C)nc(C)c(C(=O)OCC)c1-c1cccc([N+](=O)[O-])c1	/	/	/	-2%	/	-13%
COc1ccc(NC(=O)c2cc(C3CCCCN3C(=O)OCCF)on2)c(C)c1 (configuration not stated)	/	/	/	i	/	-4%
COC(=O)c1ccc(NC(=S)Nc2ccccc2)cc1	-7%	-33	-2%	-1%	8	-11%
O=C(Nc1ccccc1C(=O)OCC(=O)N1CCc2ccccc2C1)c1ccco1	22%	73*	17%	/	42*	0%
CCOc1cccc2cc(-c3csc(NC(=O)CCC(=O)NCCCN4CCC(C)CC4)n3)c(=O)oc12	/	83*	/	/	41*	/
O=C(Nc1nc2ccccc2s1)c1ccccc1[N+](=O)[O-]	/	60*	/	/	46*	/
